PubChem BioAssay
Activity calls are given as the source filed them.

molecular target: NADPH oxidase 4 (Homo sapiens) (UniProt Q9NPH5); assay: compounds shifting NOX4 Amplex Red fluorescence – cell-based, HEK293-NOX4, tetracycline-induced, NOX inhibitor project, primary screen (AID 1160); conditions: HEK293-NOX4, Amplex Red H2O2 fluorescence, 45 min; higher = more signal, called active from +8 up or from −8 down
Sequence (Q9NPH5 whole entry, looked up): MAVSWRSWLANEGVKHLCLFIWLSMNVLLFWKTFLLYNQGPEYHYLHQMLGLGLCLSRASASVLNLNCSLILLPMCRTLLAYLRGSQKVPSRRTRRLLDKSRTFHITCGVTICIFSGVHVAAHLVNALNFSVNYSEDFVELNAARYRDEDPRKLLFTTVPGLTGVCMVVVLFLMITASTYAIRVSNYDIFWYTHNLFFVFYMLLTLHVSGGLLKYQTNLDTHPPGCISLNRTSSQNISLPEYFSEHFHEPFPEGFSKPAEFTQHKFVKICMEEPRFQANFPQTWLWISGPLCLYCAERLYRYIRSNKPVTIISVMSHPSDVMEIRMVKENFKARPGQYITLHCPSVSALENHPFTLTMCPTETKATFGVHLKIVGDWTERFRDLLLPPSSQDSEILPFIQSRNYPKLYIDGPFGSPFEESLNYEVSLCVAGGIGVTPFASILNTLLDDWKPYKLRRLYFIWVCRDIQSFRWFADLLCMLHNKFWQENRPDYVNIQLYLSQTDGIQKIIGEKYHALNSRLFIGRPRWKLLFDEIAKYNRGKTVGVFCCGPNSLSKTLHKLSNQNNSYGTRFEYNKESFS

z-score, inactive:
C=CCN1C(=O)[C@]2(O[C@H](CCO)[C@@H]([Si](C)(C)c3ccc(OC)cc3)[C@@H]2C)c2cc(N3C(=O)c4cccc5cccc3c45)ccc21 0.4
C[N+](C)(C)CCCCNC(=O)[C@H]1C[C@H]2C(=O)N[C@@H](Cc3ccccc3)C(=O)N2[C@H]1c1ccc(O)cc1 -1.27
COC(=O)[C@@]1(Cc2ccc(F)cc2)[C@H]2c3cc(C(=O)N4CCCC4)n(Cc4cc(C)n(C)n4)c3C[C@H]2CN1C(=O)c1ccccc1 0.368
Cc1ccc(S[C@]2(C(=O)NCC(F)(F)F)CC(=O)N(C(C)C)[C@@H]2c2ccc(CO)cc2I)cc1 -2.38
CO[C@H]1O[C@H](CO)[C@@H](OC(=O)Nc2ccc(Br)cc2)[C@H](OC(=O)c2cc3ccccc3[nH]2)[C@H]1OC(=O)c1cc2ccccc2[nH]1 -0.642
COc1ccc(CCNC(=O)[C@@]2(Sc3ccc(C)cc3)CC(=O)N(C3CCCCC3)[C@@H]2c2ccc(CO)cc2I)cc1 0.672
CC(C)c1ccc(NN2C(C(O)c3cc(C(F)(F)F)cc(C(F)(F)F)c3)C=CC3C(=O)N(c4ccccc4)C(=O)C32)cc1 (stereo not given) -5.07
COc1ccc([C@H]2OC[C@@H]3CC4(CC=CC4)C(=O)N32)cc1 0.674
CN1C(=O)C2C=CC(C(O)C3CC=CCC3)N(NC(=O)OC(C)(C)C)C2C1=O (stereo not given) -0.861
N#Cc1ccc(NN2C(C(O)c3c(F)cccc3Cl)C=CC3C(=O)N(c4ccccc4)C(=O)C32)cc1 (stereo not given) -3.86
CCOC(=O)C1=CCC(c2ccccc2)N(S(=O)(=O)CC[Si](C)(C)C)C1 (stereo not given) 0.976
O=C1OCCC/C=C\[C@H]2OC34C=CCN(CCN5CCOCC5)C(=O)[C@H]3N(CCCO)C(=O)[C@@H]4C12 (stereo not given in full) 0.481
COc1cc2c(cc1O)C=[N+](Cc1cccc(OC(F)(F)F)c1)CC2 -2.56
COc1ccc(C(=O)Nc2cccc(CN3C(=O)[C@]4(O[C@H](CCO)[C@@H]([Si](C)(C)c5ccc(OC)cc5)[C@@H]4C)c4ccccc43)c2)cc1 -2.74
CCCCCN1CC=CC23O[C@@H]4/C=C\CCCOC(=O)C4[C@H]2C(=O)N(C(CO)C(C)C)[C@@H]3C1=O (stereo not given in full) 0.481
O=C1O[C@H](c2ccccc2)[C@H](c2ccccc2)N2[C@H]1[C@@H](C(=O)NC[C@H](O)c1ccccc1)[C@]1(C(=O)Nc3ccccc31)[C@H]2c1ccc(OCCO)cc1 1.02
CCOC(=O)[C@H]1CC=C2CC1C(=O)N1CCC[C@@H]1[C@@H]2O[Si](C)(C)C(C)(C)C (stereo not given in full) -0.625
CCN(CC)c1ccc(N2CC=CC34O[C@@H]5/C=C\CCCOC(=O)C5[C@H]3C(=O)N(CCO)[C@@H]4C2=O)cc1 (stereo not given in full) -0.72
COCCOC(=O)N1C(=O)[C@@]2(c3cc(C#CC4=CCCCC4)ccc31)[C@H](C(=O)Nc1nc3ccccc3s1)[C@H]1C(=O)O[C@H](c3ccccc3)[C@H](c3ccccc3)N1[C@@H]2c1ccc(OCCO)cc1 0.101
CN1C(=O)C2C=CC(C(O)c3ccc(I)cc3)N(N3CCCCC3)C2C1=O (stereo not given) -2.14
CC1CC/C=C\[C@H]2OC34C=CCN(c5ccc(Cl)cc5)C(=O)[C@H]3N(CCO)C(=O)[C@]4(C)C2C(=O)O1 (stereo not given in full) 0.741
COCCOC(=O)N1C(=O)[C@@]2(c3cc(C#Cc4ccc(OC)cc4)ccc31)[C@H](c1ccc(O)cc1)N1[C@H](c3ccccc3)[C@H](c3ccccc3)OC(=O)[C@H]1[C@@H]2C(=O)NC[C@H](O)c1ccccc1 -1.05
COc1ccc([Si](C)(C)[C@H]2[C@H](CCn3cc([C@H](O)c4ccccc4)nn3)O[C@@]3(C(=O)N(Cc4cccc(N5CCOC5=O)c4)c4ccccc43)[C@@H]2C)cc1 2.51
CN1C(=O)C2C=CC(C(O)C3=C[C@H]4C[C@@H](C3)C4(C)C)N(Nc3ccccc3)C2C1=O (stereo not given in full) -3.91
CC(=O)NCCCC[C@@H]1NC(=O)[C@@H]2C[C@H](C(=O)NCCCCN(C)C)[C@H](c3cccc(OCCO)c3)N2C1=O -0.115
COc1ccc(CCNC(=O)[C@@]2(C)c3ccccc3C(=O)N(Cc3cc(F)cc(C(F)(F)F)c3)[C@H]2c2ccc(CO)cc2)cc1 -1.28
C=CCOC(=O)[C@H]1[C@@H]2C(=O)O[C@@H](c3ccccc3)[C@@H](c3ccccc3)N2[C@@H](c2ccc(OCCOC(=O)[C@@H]3C[C@@H]4C(=O)N[C@@H](CCCC[N+](C)(C)C)C(=O)N4[C@@H]3c3ccc(O)cc3)cc2)[C@]12C(=O)Nc1ccccc12 0.568
O=C1OCCC/C=C\[C@H]2OC34C=CCN(Cc5ccccc5)C(=O)[C@H]3N(CCCCCCO)C(=O)[C@@H]4C12 (stereo not given in full) 0.279
C=C(CCCC)C(=O)CC[C@H](OC(C)=O)c1cccc(OCCO)c1 -0.766
CC(C)N1C(=O)[C@@]2(Cc3ccccc31)c1ccccc1C(=O)N(C1CCCCC1)[C@H]2c1ccc(CO)cc1 0.217
COCCOC(=O)N1C(=O)[C@@]2(c3cc(C#CC4(O)CCCCCC4)ccc31)[C@H](c1ccc(O)cc1)N1[C@H](c3ccccc3)[C@H](c3ccccc3)OC(=O)[C@H]1[C@@H]2C(=O)Nc1nc2ccccc2s1 0.507
O=C1O[C@@H](c2ccccc2)[C@@H](c2ccccc2)N2[C@@H](c3ccccc3OCCO)[C@]3(C(=O)Nc4ccc(C#CC5=CCCCC5)cc43)[C@@H](C(=O)Nc3nc4ccccc4s3)[C@H]12 0.387
C=CCOC(=O)[C@@H]1[C@H]2C(=O)O[C@H](c3ccccc3)[C@H](c3ccccc3)N2[C@H](c2ccc(OCCOC(=O)[C@@H]3C[C@@H]4C(=O)N5CCC[C@H]5C(=O)N4[C@@H]3c3ccc(O)cc3)cc2)[C@@]12C(=O)Nc1ccc(I)cc12 0.808
C=CCNC(=O)[C@H]1[C@@H]2C(=O)O[C@@H](c3ccccc3)[C@@H](c3ccccc3)N2[C@@H](c2ccc(OCCO)cc2)[C@]12C(=O)N(C(=O)OCCOC)c1ccccc12 0.743
COc1ccc(C(=O)O[C@H]2CC[C@]3(C)C4=C(CCC3C2(C)C)[C@]2(C)CC[C@H]([C@H](C)CCCC(C)C)[C@@]2(C)CC4)cc1 (stereo not given in full) 0.257
